# Measurements taken from PubChem BioAssay (Tox21).
# “And” between values parts separate entries of the source, which are not always exact repeats. Identical values can stand only once. Inconclusive results are not listed. Unmarked numbers belong to inactive results. The source made the active and inactive calls. The call rests on the fitted dose curve; in most records, active means well fitted cell-killing curve with a large enough effect in the repeat runs; inconclusive means weak or mixed curves, or effect the other way; inactive means flat fitted curve, though single readings scatter.
# Experiment: cAMP Responsive Elements (CRE) small molecule antagonists, cell-based qHTS assay: qHTS cell viability counter screen (AID 2060913); further: nearly all actives have a fitted effect of over 40% in size
# Conditions: CRE-bla HEK293T viability, CellTiter-Glo luminescence, 5 h; series mostly up to 92.4 µM; viability change, negative = cytotoxic: at the top concentration
# Procedure, shortened: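 HEK293T CRE-bla, 2,000 cells/well, 18 h preincubation; cpd in DMSO + NKH477 0.25 uM final, 3 h 37 C/5% CO2; LiveBLAzer 2 h RT, then CellTiter-Glo 30 min RT, luminescence.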
# On the % scale 0 is the no-effect control and ±100 the full control effect; potency means the concentration at half of the fitted maximal effect.
Compound,Potency,"viability change, negative = cytotoxic"
O=S1OCC2C(CO1)C1(Cl)C(Cl)=C(Cl)C2(Cl)C1(Cl)Cl (stereo not given),61.1 µM (active),
O=C(O)CCCOc1ccc(Cl)cc1Cl,inactive,
CN(N=O)c1ccc([N+](=O)[O-])cc1,,0.189%
C[As+](C)(C)CC(=O)[O-],,0.624%
CCCN(CCC)c1c([N+](=O)[O-])cc(S(N)(=O)=O)cc1[N+](=O)[O-],43 µM (active),
CC(CC(C(N)=O)(c1ccccc1)c1ccccc1)N(C)C (stereo not given),,-1.24% [at 42.5 µM]
O=c1c2ccccc2c(=O)c2c1cc(Cl)c1[nH]c3c([nH]c12)c(Cl)cc1c(=O)c2ccccc2c(=O)c13,,1.78%
CC(=O)[O-].CC(=O)[O-].O.O.[Zn+2],,-11.6%
N#Cc1nn(-c2c(Cl)cc(C(F)(F)F)cc2Cl)c(N)c1S(=O)C(F)(F)F (stereo not given),,-16.1% [at 42.5 µM]
CCCCCCCc1ccc(O)cc1,,-5.77%
c1ccc(N=NNc2ccccc2)cc1,,5.34%
O=[N+]([O-])c1ccc(O)c([N+](=O)[O-])c1,54.5 µM (active),
[CH3][Sn]([Cl])([Cl])[Cl],inactive,
CCN1CCC2(CC1)COc1cc3c(cc12)N(C(=O)c1ccc(-c2ccc(-c4nnc(C)o4)cc2C)cc1)CC3,56.4 µM (active),
C[C@@H]1CN(C2CCC(C#N)(c3ccc(F)cc3)CC2)CC[C@]1(C(=O)O)c1ccccc1 (stereo not given in full),,-0.932% [at 42.5 µM]
Nc1ccc(Sc2ccc(N)cc2)cc1,,4.2%
Cc1cc(C(C)(C)c2ccc(O)c(C)c2)ccc1O,,-16.4%
COP(=S)(OC)Oc1ccc(S(=O)(=O)N(C)C)cc1,inactive,
[F][Sn]([c]1ccccc1)([c]1ccccc1)[c]1ccccc1,5.45 µM (active),
CNNC,,-6.6%

Compound,Potency,"viability change, negative = cytotoxic"
Cc1coc2c1CCC(C)C2 (stereo not given),,-0.185%
O=C(OC1CCCCC1)c1ccccc1C(=O)OC1CCCCC1,,-17%
Brc1ccc(Oc2cc(Br)c(Br)cc2Br)c(Br)c1,inactive,
CC(C)[C@H](C(=O)OC(C#N)c1cccc(Oc2ccccc2)c1)c1ccc(OC(F)F)cc1 (stereo not given in full),,-19.2%
COCC(=O)N(c1c(C)cccc1C)[C@H](C)C(=O)OC,,-0.0434%
CCCCC(CC)CO[N+](=O)[O-] (stereo not given),,-5.32%
C=C(C)CN(CC)c1c([N+](=O)[O-])cc(C(F)(F)F)cc1[N+](=O)[O-],,0.966%
CC12CC1(C)C(=O)N(c1cc(Cl)cc(Cl)c1)C2=O (stereo not given),inactive,
Clc1ccc(COC(Cn2ccnc2)c2ccc(Cl)cc2Cl)cc1 (stereo not given),50.8 µM (active) and 45.1 µM (active),
COc1cc(C[C@@H](C)N)c(OC)cc1C,,-1.48%
CC(=O)Nc1cc([As](=O)(O)O)ccc1O,,0.866% [at 42.5 µM]
Nc1nc(N)nc(Cl)n1,,1.35%
CCOc1ccc(C(C)(C)COCc2cccc(Oc3ccccc3)c2)cc1,,2.93%
CC(C)(C)c1ccc(OP(=O)(Oc2ccccc2)Oc2ccccc2)cc1,,-20.3%
O=c1nc(O)n(Cl)c(=O)n1Cl,inactive,
O=C(O)C(Cl)Cl,inactive,
CCC1CCC(=O)O1 (stereo not given),,0.299%
CC1(C)CC/C(=C/c2ccc(Cl)cc2)C1(O)Cn1cncn1 (stereo not given),,0.26%
CCOC(=O)c1ncn2c1CN(C)C(=O)c1c(I)cccc1-2,,-2.46% [at 42.5 µM]
N#Cc1ccccn1,inactive,
